From PubChem BioAssay AID2685 (National Center for Advancing Translational Sciences (NCATS), 2010)
The campaign covered roughly 320,000 compounds. About 2,100 (0.66%) were called active. Inconclusive results (about 53%) are left out. Calls come from the whole dose curve; as a rule, active = well fitted inhibition curve with a large enough effect in the signal ratio, with a control signal flat (not every such curve was filed as active); inconclusive = small, poorly fitted or top-dose-only effect, or effect the other way, or a change in a side signal; inactive = flat fitted curve, though single readings scatter; the % refers to the signal ratio. The list comes from a sample in which actives are over-represented; it also holds similar structures and randomly drawn compounds.
Potency is the fitted concentration of half-maximal effect.

Assay: qHTS Assay for Lipid Storage Modulators in Drosophila S3 Cells;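 for cell number change: cells counted by Cell Tracker Red CMTPX staining in the red channel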; for lipid storage change, negative = inhibition: % is set by controls: 0 for no effect and ±100 for the full control effect
Details: BODIPY lipid droplet fluorescence, 18-24 h, cells fed with added oleic acid; cell number change: measured here: cell count max response; series mostly up to 46.1 µM; lipid storage change, negative = inhibition: at the top concentration
Method in brief: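 Drosophila S3 cells loaded with oleic acid (400 uM, as added) and compounds at several concentrations; lipid droplets imaged by 488-nm laser-scanning cytometry, 500–530 nm intensity and object ratio to cell channel. Percent activity normalized to 20 uM Triacsin C.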
For `Clc1ccc(N2CCN(Cc3ccco3)CC2)cc1`, the “lipid storage change, negative = inhibition” value was 11.9% (inactive) and the cell number change was 9.59%. In the case of `Cc1ccc(CSCCNC(=O)CSCc2ccc([N+](=O)[O-])cc2)cc1`, the “outcome” value was “inactive”. For `CCc1ccc(/C=C(\C)C(=O)c2c(C)cc(C)[nH]c2=O)cc1`, the “lipid storage change, negative = inhibition” value was 3.7% (inactive) and the cell number change was -0.605%. In the case of `CC(C)OP(=O)(OC(C)C)C(Nc1ccccc1)c1ccc2c(c1)OCO2` (stereo unspecified), the “lipid storage change, negative = inhibition” value was -18.8% (inactive) and the cell number change was -17%. For `Oc1ccc(C[C@H]2CNCCN2CC2(c3ccccc3)CC2)cc1`, the “lipid storage change, negative = inhibition” value was -18.7% (inactive) and the cell number change was 19.8%. In the case of `CCOc1ccc(C(=O)Nc2ccccc2-c2ccccc2)cc1Cl`, the “lipid storage change, negative = inhibition” value was 16.7% (inactive) and the cell number change was -2.51%. In the case of `COCCCNC(=O)COc1cc2c(c3oc(=O)c(C)c(C)c13)CCC(C)(C)O2`, the “lipid storage change, negative = inhibition” value was -1.02% (inactive) and the cell number change was 14.5%. For `CCn1nc(NS(=O)(=O)c2ccc(F)cc2)c2cc3cccc(C)c3nc21`, the “outcome” value was “inactive” and the cell number change was -26.3%. In the case of `N#Cc1ccc2c(c1)nc1ccccn12`, the “lipid storage change, negative = inhibition” value was -3.29% (inactive) and the cell number change was 11.1%. In the case of `COc1ccc(C2CC(c3ccccc3)=NN2C(=O)COC(=O)CNC(=O)c2ccccc2)cc1` (stereo unspecified), the Potency was 14.6 µM (active) and the cell number change was 17%. For `COC(=O)CON1C(=O)c2ccccc2C1=O`, the Potency was 25.9 µM (active) and the cell number change was -16.7%. In the case of `Cc1ccccc1C(=O)c1cccn1CC(=O)NCC(C)c1ccccc1` (stereo unspecified), the “lipid storage change, negative = inhibition” value was -8.12% (inactive) and the cell number change was -7.34%. For `O=C(Nc1nc(SCc2ccc(F)cc2)ns1)c1ccco1`, the “lipid storage change, negative = inhibition” value was 4.24% (inactive) and the cell number change was -12.1%. For `CCC1CCCCN1CCCNC(=O)c1ccc(/C=C2/Sc3ccccc3NC2=O)cc1` (stereo unspecified), the Potency was 5.17 µM (active) and the cell number change was -7.79%. In the case of `CCCCN1C2CCCC1CC(NC(=O)c1cccc(Cl)c1)C2` (stereo unspecified), the “outcome” value was “inactive” and the cell number change was -7.62%. In the case of `COC(=O)c1ccc(CN2CCC(CO)(Cc3cccc(OC)c3)CC2)cc1`, the “lipid storage change, negative = inhibition” value was 12.4% (inactive) and the cell number change was 1.63%. For `CC(=O)OCC1=C(C(=O)O)N2C(=O)C(NC(=O)c3ccc(COc4ccc(Cl)cc4)o3)C2SC1` (stereo unspecified), the “lipid storage change, negative = inhibition” value was 6.11% (inactive) and the cell number change was 12.1%. In the case of `Cc1cccc(NC(=O)CS(=O)(=O)c2cn(C)c3ccccc23)c1C`, the “outcome” value was “inactive”. With `CCCN1CCc2c(sc(NC(=O)c3ccc(S(=O)(=O)N4CCN(C(=O)OCC)CC4)cc3)c2C(N)=O)C1` the “lipid storage change, negative = inhibition” value was -19.6% (inactive) and the cell number change was -7.97%. In the case of `O=Cc1ccc(OCC(=O)Nc2ccccc2-c2ccccc2)cc1`, the “outcome” value was “inactive” and the cell number change was 18%. With `Cc1ccc(/C=N/n2c(-c3ccccc3)n[nH]c2=S)cc1` the “lipid storage change, negative = inhibition” value was 15.2% (inactive) and the cell number change was 7.92%. In the case of `CCN1CCN(Cc2ccc(NC(=O)c3ccc(C)c(NC(=O)c4cccc5[nH]ccc45)c3)cc2C(F)(F)F)CC1`, the “lipid storage change, negative = inhibition” value was -1.09% (inactive) and the cell number change was -3.74%. For `CC(=O)N1C(=O)CC(C)N(C(C)=O)c2ccc([N+](=O)[O-])cc21` (stereo unspecified), the “outcome” value was “inactive” and the cell number change was 1.88%. With `COc1cc(CN2CCN(C(c3ccccc3)c3ccccc3)CC2)cc(OC)c1OC` the “lipid storage change, negative = inhibition” value was 21.4% (inactive) and the cell number change was 6.8%. In the case of `COc1ccc(F)cc1S(=O)(=O)NC1CCCCCC1`, the “outcome” value was “inactive”. In the case of `COc1cc(/C=C2\SC(N3CCc4ccccc4C3)=NC2=O)cc(OC)c1OC`, the “lipid storage change, negative = inhibition” value was 23.5% (inactive) and the cell number change was 4.12%. For `O=C(Nc1ccc(Cl)cc1)Nc1nnc(Cc2ccc([N+](=O)[O-])cc2)s1`, the “lipid storage change, negative = inhibition” value was 7.97% (inactive) and the cell number change was 3.06%. For `C[C@H](NC(=O)OCc1ccccc1)c1nnc([C@H](C)NC(=O)OCc2ccccc2)o1`, the “lipid storage change, negative = inhibition” value was 2.69% (inactive) and the cell number change was 2.65%. With `CC(C)CCn1c(=O)c2sccc2n2c(CCCC(=O)N3CCC(N4CCCCC4)CC3)nnc12` the “outcome” value was “inactive”. For `O=C(Oc1ccc(=O)n(-c2ccccc2)n1)c1cccc(Cl)c1`, the “lipid storage change, negative = inhibition” value was -13.7% (inactive) and the cell number change was -1.38%. In the case of `O=C(Nc1ncc(Cc2cccc(Cl)c2)s1)C1CCCO1` (stereo unspecified), the “lipid storage change, negative = inhibition” value was 0.772% (inactive) and the cell number change was -0.923%. In the case of `Oc1ccc(/C=N/Nc2ccnc3cc(Cl)ccc23)c(O)c1`, the Potency was 29.1 µM (active) and the cell number change was -19.7%. For `CN(C)CCCCOc1ccccc1-c1ccccc1`, the “lipid storage change, negative = inhibition” value was -7.9% (inactive) and the cell number change was -4.23%. For `O=C(NCCO)c1cccc(Cl)c1`, the Potency was 25.9 µM (active) and the cell number change was -4.89%. In the case of `O=Cc1c(N2CCN(c3ccccc3)CC2)nc2ccccn2c1=O`, the “lipid storage change, negative = inhibition” value was 4.25% (inactive) and the cell number change was 2.17%. With `O=C(O)c1ccccc1-c1ccccc1C(=O)Nc1cccc(-c2nc3ccccc3o2)c1` the “lipid storage change, negative = inhibition” value was 4.74% (inactive) and the cell number change was 14.5%. With `CCc1ccc(NC2=CC(=O)CC(C)(C)C2)cc1` the Potency was 16.4 µM (active) and the cell number change was -10.8%. With `CCN(C(=O)COC(=O)/C=C/c1ccc(OC(F)F)c(OC)c1)C1CCS(=O)(=O)C1` (stereo unspecified) the “lipid storage change, negative = inhibition” value was 3.68% (inactive) and the cell number change was 4.02%. For `O=C1/C(=C\c2cccnc2)CCc2ccccc21`, the “lipid storage change, negative = inhibition” value was 5.43% (inactive) and the cell number change was -16.3%. For `Cn1cc(C=O)c2cc(F)ccc21`, the “lipid storage change, negative = inhibition” value was 0.791% (inactive). With `COc1ccc(NC(=O)N2CCCC(C(=O)Nc3ccccc3OC)C2)cc1` (stereo unspecified) the “lipid storage change, negative = inhibition” value was 28.8% (inactive) and the cell number change was 0.427%. With `CN1C(=O)c2cccc(NC(=O)CCc3ccccc3)c2C1=O` the “lipid storage change, negative = inhibition” value was -11.3% (inactive) and the cell number change was -9.83%. With `O=C1C2C(C(=O)N1Cc1cccnc1)C1C=CC2C12CC2` (stereo unspecified) the “outcome” value was “inactive” and the cell number change was -2.7%. For `NS(=O)(=O)c1ccc(CCNC(=O)c2ccc3c(c2)OCO3)cc1`, the Potency was 23.1 µM (active) and the cell number change was 21.4%. With `Cc1c(/C=N/NC(=O)c2cc(Br)ccc2O)c(=O)n(C)c(=O)n1C` the Potency was 5.8 µM (active) and the cell number change was -6.52%. With `COC(=O)COc1ccc(S(=O)(=O)Nc2ccc(NC(C)=O)cc2)cc1` the Potency was 3.66 µM (active) and the cell number change was -0.0647%. For `CCN(CC)C(=O)CSc1nc(C)cc(-c2cccs2)c1C#N`, the “lipid storage change, negative = inhibition” value was -8.02% (inactive) and the cell number change was -17.5%. For `Cc1ccccc1CN1C[C@@H]2C[C@@H](c3cnc(N4CCOCC4)s3)N3CCC[C@@]23C1=O`, the “lipid storage change, negative = inhibition” value was -17.2% (inactive) and the cell number change was 3.26%.
